# Results as given in PubChem BioAssay (EPA / NIEHS).
# “And” between values parts separate entries of the source, which are not always exact repeats. Equal values may be shown once. The source made the active and inactive calls. Rule for the calls: active = hit-call score of the fitted dose curve at least 0.9, where 1 is the maximum; inactive = score below 0.9.
# Read-out: Apoptosis regulator Bcl-2 (Homo sapiens) (UniProt P10415)
# Test: LTEA_HepaRG_BCL2: Life Technologies and Expression Analysis (LTEA) Assay for Bcl-2 gene using HepaRG (AID 2283475);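 note: BCL2 transcript by TaqMan qRT-PCR normalised to ACTB GAPDH and POLR2A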
# Settings: mRNA level, 48 h; actives raise or lower the signal
# Description: LTEA_HepaRG is a cell based, multiplexed-readout assay that uses HepaRG, a human liver cell line, with measurements taken at 48 hours after chemical dosing on a 96-well plate.LTEA_HepaRG_BCL2 is one of 102 assay component(s) measured in the LTEA HepaRG cell culture assay. It is a marker of Cell proliferation, survival, death.Data from the assay component LTEA_HepaRG_BCL2 was analyzed into 1 endpoint. This assay endpoint, LTEA_HepaRG_BCL2, was analyzed with bidirectional fitting relative to DMSO as the negative control and baseline of activity. Using a type of inducible reporter, measures of mRNA induction for gain or loss-of-signal activity can be used to understand regulation of transcription factor activity. To generalize the intended target to other relatable targets, this assay endpoint is annotated to the cell cycle intended target family, where the subfamily is Cell proliferation, survival, death.
# A total of 1060 chemcials from the ToxCast library were tested in eight-point concentration-response experiments. Cell culture and cytotoxicity assays were conducted at Thermo Fisher Scientific's Custom Services facility (Madison, WI). A single lot of human HepaRG cells (Thermo Fisher Scientific, Frederick, MD) was used for the cell culture experiments. 96-well format collagen type I coated plates of human HepaRG cells were prepared using established methods. Briefly, cryopreserved HepaRG cells were thawed, plated at a density of approximately 100,000 cells/well in HepaRG Thaw, Plate, and General Purpose media (HPRG770, Thermo Fisher Scientific), and incubated for 48 hours. 0.5% DMSO was selected as vehicle control to balance the requisite need of DMSO in HepaRG cultures to maintain differentiation (for example, baseline metabolism, proportions of hepatocytes vs. cholangiocytes), while enabling further hepatic receptor pathway activation (for example, PXR and CAR) in response to chemical exposure. 48 hours after plating, the culture medium was replaced with HepaRG Serum-Free Incudtion Media. Cells were exposed to each test chemical in duplicate and maintained in CO2 incubators for another 48 hours. Chemical plates were thawed to room temperature and 200x concentrations of treatment groups were prepared. 8-point conentration-reponse curves were made with the highest exposure at 100 uM, followed by half-log dilutions, all in 0.5% DMSO. Each test plate contained variouse controls, induction positive controls (1mM phenobarbital), cytotoxicity positive controls ([…] aflatoxin B1), vehicle controls (0.5% DMSO), and total lysis controls (0.5% DMSO). Cell morphology images were taken using an Essen IncuCyte FLR automated microscope, with six 96-well plates imaged in about 24 minutes. Images were captured and exported and JPEG files. Spent culture media was transfered to black-well plates for the LDH assay, and remaining media was sorted at -80 C for later use. Cells were treated with RLT buffer and frozen until shipped for gene expression analysis. Total RNA was isolated from the cell suspension in 75 uL of Buffer RLT (Qiagen, Germantown, MD 20874) by Quintiles/Expression Analysis (Durham, NC) using a custom isolation procedure. Total RNA from each plate well was transferred to a preamplification plate. Fluidigm's 96.96 Dynamic ArrayTM (Fluidigm, Amsterdam, the Netherlands) technology was used for gene expression analyses by quantitative reverse transcription polymerase chain reaction (qRT-PCR, performed by Quintiles/Expression Analysis, Durham, NC)89. Standard TaqManTM Assays (Applied Biosystems/ThermoFisher Scientific, Foster City, CA) were used to assess the expression of 93 genes selected based on their selectivity and sensitivity to important hepatic receptors known to be modulated by environmental chemicals; importance in human hepatocyte functionality; and hepatotoxicity. […]
# Apoptosis regulator Bcl-2 (Homo sapiens), sequence (P10415 whole entry, looked up): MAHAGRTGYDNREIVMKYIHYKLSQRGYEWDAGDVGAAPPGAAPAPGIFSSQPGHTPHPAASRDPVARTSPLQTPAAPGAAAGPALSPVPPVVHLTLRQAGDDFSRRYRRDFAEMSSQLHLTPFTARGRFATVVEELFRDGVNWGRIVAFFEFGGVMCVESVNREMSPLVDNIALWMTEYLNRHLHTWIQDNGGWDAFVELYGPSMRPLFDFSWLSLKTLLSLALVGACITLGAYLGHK
Compound,outcome,AC50
N#Cc1c(Cl)c(Cl)c(Cl)c(C#N)c1Cl,inactive,–
Oc1cc(Cl)ccc1Oc1ccc(Cl)cc1Cl,inactive,–
CCOCN(C(=O)CCl)c1c(C)cccc1CC,inactive,–
COP(=S)(OC)Oc1ccc(SC)c(C)c1,inactive,–
O=C(O)CCCOc1ccc(Cl)cc1Cl,inactive,–
CN1CSC(=S)N(C)C1,inactive,–
O=C(O)C(F)(F)C(F)(F)C(F)(F)C(F)(F)C(F)(F)C(F)(F)C(F)(F)F,inactive,–
C#CCN1C(=O)COc2cc(F)c(N3C(=O)C4=C(CCCC4)C3=O)cc21,inactive,–
O=C(O)COc1ccc(Cl)cc1Cl,inactive,–
CC(C)N(C(=O)COc1nnc(C(F)(F)F)s1)c1ccc(F)cc1,inactive,–
Cc1[nH]c(=O)n(C(C)(C)C)c(=O)c1Cl,inactive,–
CCCN(CCC)c1c([N+](=O)[O-])cc(C(F)(F)F)cc1[N+](=O)[O-],inactive,–
OCCOc1ccccc1,inactive,–
O=[N+]([O-])/N=C1\NCCN1Cc1ccc(Cl)nc1,inactive,–
Oc1ccc(Cl)cc1Cc1ccccc1,inactive,–
ClC1C(Cl)C(Cl)C(Cl)C(Cl)C1Cl (stereo not given),inactive,–
CCc1ccc(C(=O)NN(C(=O)c2cc(C)cc(C)c2)C(C)(C)C)cc1,inactive,–
CC[C@H](C)[C@H]1O[C@]2(C=C[C@@H]1C)C[C@@H]1C[C@@H](C/C=C(\C)[C@@H](O[C@H]3C[C@H](OC)[C@@H](O[C@H]4C[C@H](OC)[C@@H](O)[C@H](C)O4)[C@H](C)O3)[C@@H](C)/C=C/C=C3\CO[C@@H]4[C@H](O)C(C)=C[C@@H](C(=O)O1)[C@]34O)O2 (tested in a mixture with another compound),–,9.08 µM (active)
CC1(c2ccc(Oc3ccccc3)cc2)OC(=O)N(Nc2ccccc2)C1=O (stereo not given),–,9.6 µM (active)
CNC(=O)Oc1ccccc1OC(C)C,inactive,–

Compound,outcome,AC50
O=S(=O)(O)C(F)(F)C(F)(F)C(F)(F)C(F)(F)C(F)(F)C(F)(F)C(F)(F)C(F)(F)F,–,50 µM (active) and 65.5 µM (active) and 48 µM (active)
O=C1c2ccccc2C(=O)N1SC(Cl)(Cl)Cl,inactive,–
CCCN(CCOc1c(Cl)cc(Cl)cc1Cl)C(=O)n1ccnc1,–,28.9 µM (active)
O=S1OCC2C(CO1)C1(Cl)C(Cl)=C(Cl)C2(Cl)C1(Cl)Cl (stereo not given),–,84.7 µM (active)
CNC(=O)/C=C(\C)OP(=O)(OC)OC,inactive,–
CC1(C)C(C=C(Cl)Cl)C1C(=O)OC(C#N)c1ccc(F)c(Oc2ccccc2)c1 (stereo not given),inactive,–
O=C(NC(=O)c1c(F)cccc1F)Nc1ccc(OC(F)(F)C(F)OC(F)(F)F)c(Cl)c1 (stereo not given),inactive,–
CCC(C)Nc1c([N+](=O)[O-])cc(C(C)(C)C)cc1[N+](=O)[O-] (stereo not given),inactive,–
Clc1ccccc1-c1nnc(-c2ccccc2Cl)nn1,inactive,–
COc1nn(CSP(=S)(OC)OC)c(=O)s1,inactive,–
CCN(CC)C(=O)SCc1ccc(Cl)cc1,inactive,–
CCC(C)(NC(=O)c1cc(Cl)c(C)c(Cl)c1)C(=O)CCl (stereo not given),inactive,–
O=[N+]([O-])c1c(Cl)c(Cl)c(Cl)c(Cl)c1Cl,inactive,–
CNC(=O)CSP(=S)(OC)OC,inactive,–
CC(C)OC(=O)Nc1cccc(Cl)c1,inactive,–
N#CN,inactive,–
CC(C)(C)C(O)C(Oc1ccc(Cl)cc1)n1cncn1 (stereo not given),inactive,–
COP(=S)(OC)Oc1ccc([N+](=O)[O-])cc1,inactive,–
CCC(C)(C)C(=O)OC1=C(c2ccc(Cl)cc2Cl)C(=O)OC12CCCCC2,inactive,–
CNC(=O)Oc1cccc(N=CN(C)C)c1,inactive,–
